CHO-K1 Ca antag: M1 antagonist counterscreen hit in parental CHO-K1 cells | ATP-induced calcium, Fluo-8 fluorescence | inhibition, % at 3 µM | 0.6% of 360,000 active;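 active means inhibition above a per-plate cutoff, the plate's mean sample inhibition plus 3 SD, cut at about 24% in these data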
CHRM1 agonist: agonists of human M1 muscarinic receptor; 0.33% of 360,000 active; P11229; activation, % at 3 µM; CHO-K1 hM1, Fluo-8 calcium fluorescence, agonist mode; 0% DMSO, 100% acetylcholine EC100;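 active means activation above the run's mean compound activation plus 3 SD, cut at about 16% in these data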;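 further: peak over basal fluorescence ratio within a 140 s kinetic read after compound addition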
Target sequence (P11229 whole entry, looked up): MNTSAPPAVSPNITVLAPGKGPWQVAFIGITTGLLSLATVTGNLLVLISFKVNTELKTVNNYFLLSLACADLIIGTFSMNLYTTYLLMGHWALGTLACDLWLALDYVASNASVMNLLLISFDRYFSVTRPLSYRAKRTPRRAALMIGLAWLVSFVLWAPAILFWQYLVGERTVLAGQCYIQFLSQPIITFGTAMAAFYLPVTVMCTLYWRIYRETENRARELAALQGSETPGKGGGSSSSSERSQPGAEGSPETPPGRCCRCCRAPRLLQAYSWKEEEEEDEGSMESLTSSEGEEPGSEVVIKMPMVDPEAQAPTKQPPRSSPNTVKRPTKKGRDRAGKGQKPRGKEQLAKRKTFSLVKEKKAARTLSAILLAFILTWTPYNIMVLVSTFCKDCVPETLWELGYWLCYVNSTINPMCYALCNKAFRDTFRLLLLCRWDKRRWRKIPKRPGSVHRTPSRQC
M1 ag parental: counter-screen for M1 agonists: effect in parental CHO-K1 cells; Fluo-8 calcium fluorescence; scaled to maximal ATP response, vehicle zero; activation, % at 3 µM; 0.48% of 360,000 active; AID 602248; in the data active means activation above about 15%;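 further: untransfected CHO-K1 host cells lacking M1 receptor as counterscreen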
M1 PAM: human CHRM1 positive allosteric modulation | P11229 | CHO-K1 hM1, Fluo-8 calcium fluorescence, ACh EC20; 0% = ACh EC20, 100% = maximal ACh | activation, % at 3 µM | 0.088% of 360,000 active | AID 588819; in the data active means activation above about 19%, passing the limit was not always enough
CHO-K1 Ca PAM: counter-screen for M1 PAMs: effect in parental CHO-K1 cells; ATP EC20, Fluo-8 calcium fluorescence; 0% at ATP EC20, 100% at ATP max; activation, % at 3 µM; 0.02% of 360,000 active; AID 602247;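 active means activation above the run cutoff, the mean activation of all test compounds plus 3 SD, cut at about 40% in these data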;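 further: peak over basal fluorescence ratio in a 140 s read after ATP addition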
CHRM1 antagonist: blocks human M1 muscarinic receptor; 1.3% of 360,000 active; inhibition, % at 3 µM; CHO-K1 hM1, Fluo-8 calcium fluorescence, ACh EC80 antagonist;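 active means percent inhibition above its own plate's cutoff, namely the mean of that plate's compound wells plus 3 SD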;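 further: peak over basal fluorescence ratio during 140 s after agonist addition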
Each line names hits and unclear results; the compound was inactive in the other large screens. In the library only some 2.4% were active in any assay of this set; here they are far more common.

CCOc1ccccc1-n1c(SC(C)C(=O)NCC2CCCO2)nc2ccccc2c1=O (stereo not given)	CHRM1 agonist 30
COC(=O)CSc1nnc2n(C3CCCCC3)c(=O)c3c4c(sc3n12)CCCC4	none
CC(=O)Nc1ccc(S(=O)(=O)N(C)c2ccc(OCC(=O)Nc3ccccc3C(C)=O)cc2)cc1	CHRM1 antagonist 36
CC1(c2nnnn2-c2ccc3c(c2)OCCO3)CCC(=O)N1CCOc1ccccc1 (stereo not given)	none (no result: CHRM1 agonist, M1 PAM, CHRM1 antagonist)
CC(N)c1csc(Nc2nccc(C(F)(F)F)n2)n1 (stereo not given)	none
Cc1cc(Oc2cccc3c2S(=O)(=O)N(C2CCCC2)CC(COCc2ccccc2)O3)cc(C)c1C (stereo not given)	none
Cc1cc2oc(C(=O)Nc3ccc(S(N)(=O)=O)cc3)c(C)c2cc1Cl	CHO-K1 Ca antag 27.9
COc1ccc(OC)c(CNc2ncc(-c3cccc([N+](=O)[O-])c3)n2C)c1	CHRM1 antagonist 45
COc1c(O)cc2c(c1O)[C@@H]1OC(CO)C(O)C(O)[C@H]1OC2=O (stereo not given in full)	none
Cc1ccc(-c2c(C(=O)N/N=C/c3ccco3)nnn2-c2nonc2N)cc1	M1 ag parental 16
Nc1cc(S(=O)(=O)N2CCOCC2)ccc1Oc1cccc(Br)c1	CHO-K1 Ca antag 24
CCOC(=O)c1c(-c2ccccc2)csc1NC(=O)c1ccc(S(=O)(=O)N2CC(C)OC(C)C2)cc1 (stereo not given)	none
COC(=O)C(C)NC(=O)C12CC3CC(C1)CC(c1ccc(C)cc1)(C3)C2 (stereo not given)	none
CCOCc1nnc(NC(=O)C2c3ccccc3Oc3ccccc32)s1	M1 ag parental 20.3
CCn1c(C)c(C2=CCN(S(=O)(=O)c3ccccc3)CC2)c2ccccc21	none
CC(NC(=O)CN1CCCC1)C12CC3CC(CC(C3)C1)C2 (stereo not given)	none
CCCC1CC(C)(C(=O)CSc2n[nH]c(-c3ccccc3)n2)OC1=O (stereo not given)	CHRM1 antagonist 30.1
CCCCCC[N+](C)(C)CCSSCC[N+](C)(C)CCCCCC	none
CCc1nc(CN2CCCC(C(=O)c3ccc4c5c(cccc35)CC4)C2)c(C)[nH]1 (stereo not given)	CHO-K1 Ca antag 25.2
COC(=O)c1oc2c(c1C)C1(CCC2)SCCS1	CHRM1 antagonist 30.5
c1ccc(CN2CCC(Nc3nc(-c4cccs4)nc4ccccc34)CC2)cc1	M1 ag parental 15.8
C[C@H](CO)N1C[C@H](C)[C@H](CN(C)S(=O)(=O)c2ccc3ccccc3c2)OCc2cnnn2CCCC1=O	none
CCOC(=O)c1ccc(NC(=S)N2CCCC(C(=O)OCC)C2)cc1 (stereo not given)	CHRM1 agonist 76, CHRM1 antagonist 69
CC(C)(C)OC(=O)CNC(=O)c1[nH]cnc1C(=O)Nc1ccc(CNC(=O)OC(C)(C)C)cc1	CHRM1 antagonist 52.5
O=C(Cn1cc(C(F)(F)F)cc(Cl)c1=O)NCCc1ccccc1	none
COC(=O)c1ccc(S(=O)(=O)NCc2ccccn2)n1C	none
COc1cc(NC(=S)Nc2ccc(N(C)C(C)=O)cc2)cc(OC)c1	none
CC(C)CC(=O)NC(Nc1ccc([N+](=O)[O-])cc1)C(Cl)(Cl)Cl (stereo not given)	M1 ag parental 16.4
CC1(C(=O)Nc2ccccc2)Cc2c(-c3cccc(C(F)(F)F)c3)ccnc2O1 (stereo not given)	none
COc1ccc(NC(=O)c2ccccc2OCc2ccc(F)cc2)c(OC)c1	CHO-K1 Ca PAM 43
Cc1cc(C)n(-c2ccc(F)cc2CN2CCN(Cc3ccccc3)C(CCO)C2)n1 (stereo not given)	CHRM1 antagonist 39
Cc1ccc(S(=O)(=O)N2C[C@H]3C(=O)C[C@@H]4C(=O)N(c5ccccc5)C(=O)[C@@H]4[C@@H]3C[C@H]2c2cccc(Cl)c2)cc1	CHO-K1 Ca antag 31.0
CCc1ccccc1NC(=O)NC1CC2CCC(C1)N2Cc1cccs1 (stereo not given)	CHRM1 antagonist 45
CC1CC(C)CN(c2nc3c(c(=O)[nH]c(=O)n3C)n2CCCSc2nc3ccccc3s2)C1 (stereo not given)	none
COc1cc(S(=O)(=O)N2CCN(C(=O)c3ccco3)CC2)c(OC)cc1C	CHRM1 antagonist 78.0
COc1ccc(CN2C(=O)C(CC(=O)NCc3cccc4ccccc34)CC(C(=O)N(C(C)C)C(C)C)=C2C)cc1 (stereo not given)	none
CN(C)CC/C=C1/c2ccccc2Sc2c(O)cc(Cl)cc21	CHRM1 antagonist 97
CCCSc1ccc([C@H]2N[C@@](C)(C(=O)OC)[C@H]3C(=O)N(C)C(=O)[C@@H]23)cc1	none
CCOC(=O)[C@]12CCCC=C1N(Cc1cccc3ccccc13)C(=O)[C@H](CC(=O)NCCc1ccccc1OC)C2	none (no result: CHRM1 agonist, M1 PAM, CHRM1 antagonist)
CCOC(=O)C1CCCN(C(=S)Nc2ccc(OC)cc2)C1 (stereo not given)	CHRM1 agonist 57, CHRM1 antagonist 58

Compound activity (PubChem)
